Usually Inhibition stands for the change of the read-out against control, counted positive when it falls. A lower Inhibition goes with little suppression.

Drawing on ChEMBL document CHEMBL1157539, “Thousands of chemical starting points for antimalarial lead identification” (Nature, 2010), this text covers Inhibition for 31 compounds.

What all share (assay type): functional
For experiment [1], the system named is Plasmodium falciparum. Nature of the experiment: GSK_TCMDC: Inhibition of Plasmodium falciparum 3D7 in whole red blood cells, using parasite LDH activity as an index of growth. Test compounds present at 2uM.
Experiment [2] deals with Plasmodium falciparum. Nature of the experiment: GSK_TCMDC: Inhibition of Plasmodium falciparum Dd2 in whole red blood cells, using parasite LDH activity as an index of growth. Test compounds present at 2uM.
A further experiment concerns HepG2. Nature of the experiment: GSK_TCMDC: Percent inhibition of human HepG2 cell line. Test compounds present at 10uM.

`Cc1cc(C)cc(Oc2c(C(F)(F)F)oc3c(CN4CC(C)OC(C)C4)c(O)ccc3c2=O)c1` (stereo not drawn): the Inhibition is 89% with Plasmodium falciparum [1], 54% in the experiment with Plasmodium falciparum [2] and 5% in the experiment on HepG2.
With `O=C(NC1CCCc2ccccc21)[C@@H]1CCCN1C(=O)c1ccc(O)c(-c2cccc([N+](=O)[O-])c2)c1` (stereo partly drawn), the figures for the Inhibition in the experiment with Plasmodium falciparum [1], in the experiment on Plasmodium falciparum [2] and with HepG2 were 99%, 99% and 0%, respectively.
In the case of `COc1cc(C)cc(CN2CCC(Cc3ccccc3)CC2)c1O`, the Inhibition in the experiment on Plasmodium falciparum [1] worked out at 97%; with Plasmodium falciparum [2], 94%; with HepG2, 35%.
The like results for `CCN(CC)CCNc1ccnc2[nH]c3ccc(Cl)cc3c12` were, in that order, 100%, 92% and 3%.
For `O=C(Nc1cccc(Cl)c1)N(CCCn1ccnc1)Cc1csc(-c2ccc(CNCc3ccccc3)cc2)n1.O=C(O)C(F)(F)F`, in that order: 100%, 45% and 11%.
Take `CN1CCCN(Cc2cccc(-c3ccc(NS(=O)(=O)c4cccc5cccnc45)cc3)c2)CC1.O=C(O)C(F)(F)F`: the Inhibition amounted to 100% with Plasmodium falciparum [1], 87% in the experiment with Plasmodium falciparum [2] and 44% in the experiment with HepG2.
For `CN1CCN(Cc2cc(NC(=O)c3ccc(-c4ccc(Cl)cc4Cl)cc3)ccc2-c2ccccc2)CC1`, in that order: 95%, 21% and 52%.
The like results for `CN1CCN(c2ccnc3cc4ccccc4cc23)CC1` were, in that order, 93%, 49% and 11%.
In the case of `CC(Nc1cc(-c2ccccn2)nc(-c2ccccn2)n1)c1ccccc1` (stereo not drawn), the Inhibition is on record as 85% in the experiment with Plasmodium falciparum [1], 98% in the experiment with Plasmodium falciparum [2] and 61% in the experiment with HepG2.
As for `COc1ccc(CCN(C)CCCOc2ccc(NC(=O)COc3cccc4sc5ccccc5c(=O)c34)cc2)cc1OC`, the Inhibition was 94% in the experiment with Plasmodium falciparum [1], 90% in the experiment with Plasmodium falciparum [2] and 99% with HepG2.
On to `O=C(NC(Nc1ccc([N+](=O)[O-])cc1)C(Cl)(Cl)Cl)c1cccc(Cl)c1` (stereo not drawn), for which the Inhibition in the experiment on Plasmodium falciparum [1] is 92%; in the experiment on Plasmodium falciparum [2], 17%; in the experiment on HepG2 it was 0%.
The like results for `Cc1noc(C)c1-c1cccc(CNCc2ccc(-c3ccc(-c4nc5cc(C(F)(F)F)ccc5[nH]4)s3)cc2)c1.O=C(O)C(F)(F)F` were, in that order, 100%, 99% and 54%.
For the compound `Cl.c1cc(CNC2Cc3ccccc3C2)cc(-c2cnc(N3CCNCC3)nc2)c1`, the values for the Inhibition with Plasmodium falciparum [1], in the experiment with Plasmodium falciparum [2] and with HepG2 were 93%, 65% and 43%, respectively.
For `CCCc1cc(Cc2cnc(N)nc2N)cc(OCCCCCC(=O)O)c1OC.Cl`, in that order: 95%, 2% and 8%.
`Nc1nc(N)c2c(ccc3c2ccn3Cc2ccc(OCc3ccccc3)cc2)n1`: the figures for the Inhibition with Plasmodium falciparum [1], in the experiment with Plasmodium falciparum [2] and with HepG2 were 98%, 1% and 5%, respectively.
The like results for `Cc1ccc2[nH]ncc2c1N(CC1CCCCC1)c1ccnc(Nc2ccc(OCC(O)CN3CC=CCC3)cc2)n1.O=CO` (stereo not drawn) were, in that order, 100%, 79% and 29%.
The like results for `CN1CCN(CC2(Nc3nccc(NCCc4cn(C)c5ccccc45)n3)CCCCC2)CC1` were, in that order, 91%, 41% and 67%.
For `O=C(Nc1cccc(-c2cccc(-c3nc4cc(F)ccc4[nH]3)c2)c1)c1csnn1`, in that order: 95%, 29% and 23%.
On to `O=c1cc(NCCCNCc2ccc(C(F)(F)F)c(F)c2)[nH]c2ccccc12`, for which the Inhibition with Plasmodium falciparum [1] is reported as 93%; in the experiment with Plasmodium falciparum [2], 26%; with HepG2, 5%.
For `COc1ccc2nccc([C@@H](O)CN3CCC(NC(=O)/C=C/c4ccc5[nH]c(=O)ccc5c4)CC3)c2c1`, in that order: 96%, 83% and 2%.
The like results for `COc1ccc2nccc([C@@H](O)CN3CCC(NCc4ccc5cccc(O)c5n4)CC3)c2c1.O=C(O)C(=O)O` were, in that order, 93%, 40% and 10%.
Consider `CN1CCN(c2cccc(NC(=O)c3ccc(-c4ccc(C#N)cc4)cc3)c2)CC1`, for which the Inhibition in the experiment on Plasmodium falciparum [1] came to 84%; in the experiment on Plasmodium falciparum [2], 7%; in the experiment with HepG2, 31%.
For `Cc1c(CNCCCNc2nc3ccncc3[nH]2)sc(Br)c1Br.Cl`, in that order: 87%, 1% and 0%.
In the case of `CNC(=S)NCc1cnc2ccccn12`, the Inhibition in the experiment on Plasmodium falciparum [1] is listed as 97%; with Plasmodium falciparum [2], 0%; in the experiment with HepG2 it was 0%.
On to `CCCCCCCCCn1c(NCc2cc(Cl)ccc2O)nc2ccccc21`, for which the Inhibition in the experiment with Plasmodium falciparum [1] is 97%; in the experiment on Plasmodium falciparum [2], 92%; in the experiment on HepG2, 13%.
For `CCc1ccc(-n2c(=O)c3cccnc3n2CC(=O)NC2CCCC2)cc1`, in that order: 98%, 27% and 0%.
In the case of `CCOc1ccc(C2CCN(CCCCNC(=O)c3ccc(NC(=O)c4ccc(Cl)cc4)cc3)CC2)c(OCC)c1.Cl`, the Inhibition in the experiment on Plasmodium falciparum [1] was found to be 100%; in the experiment with Plasmodium falciparum [2], 95%; in the experiment with HepG2, 14%.
For `Cl.O=C(Nc1cccc2ccccc12)N1CCc2cc3nccc(N4CCN5CCC[C@H]5C4)c3cc21`, in that order: 99%, 86% and 11%.
With `COc1nc2c(CCN3CCC(NCc4ccc5c(n4)NC(=O)CO5)CC3)c(Cl)cnc2cc1F.Cl`, the Inhibition was found to be 99% with Plasmodium falciparum [1], 40% in the experiment on Plasmodium falciparum [2] and 17% with HepG2.
The like results for `Cc1cc(=O)c2cc(Oc3ccc(OC(F)(F)F)cc3)ccc2[nH]1` were, in that order, 86%, 71% and 20%.
For `Cc1cc(Cl)c(S(=O)(=O)N(C)c2ccccc2)cc1OCC(=O)NC1CCCCC1`, in that order: 99%, 94% and 3%.
